PubChem BioAssay (NCI)
“And” between values parts separate entries of the source, which are not always exact repeats. Identical values can stand only once. This is part of a sample that, as a whole, favours compounds with a hit. Of some 83,000 tested, about 20% had one in any assay.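 Single-dose data. Exposure time 48 hours. Values below 10 considered active.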 Unmarked numbers belong to inactive results. The source made the active and inactive calls.

Test system: MDA-MB-468 breast
Assay: NCI-60 one-dose screen, 48 h (100 = growth as untreated, 0 = no growth, -100 = all killed)
Details: 10 µM unless noted
Method: Growth inhibition of the MDA-MB-468 human Breast tumor cell line is measured as a screen for anti-cancer activity. Cells are grown in 96 well plates and exposed to the test compound for 48 hours. Compounds are tested at a single concentration, which is 10^-5 M for most compounds. The reported endpoint is percent growth (GI% or GIPRCNT), where numbers from 0 - 100% represent growth inhibition, and numbers from -100% - 0 represent cell death. For example, a value of 40 represents 60% growth inhibition. A value of 0 means no net growth occurred over the course of the experiment. A value of -40 indicates 40% of cells at the beginning of the experiment died by the end of the experiment. A value of -100 means all cells are dead at the end of the experiment.
NCI-60 Human Tumor Cell Lines Screen was performed using the standard one-dose NCI protocol, which is described in more detail at https://dtp.cancer.gov/discovery_development/nci-60/default.htm.
Compounds with GIPRCNT values below 10 were considered active. Activity score was based on GIPRCNT using the following formula: […]
Score is 0 for GIPRCNT values of 100 or above, 50 for GIPRCNT values of 0, and 100 for GIPRCNT values of -100.

Row | Compound | growth
1 | CC[C@H](C)[C@H](NC(=O)C12C3C4C1C1C2C3C41NC(C)=O)C(=O)N(C)[C@H](C[C@@H](OC(C)=O)c1nc(C(=O)N[C@@H](Cc2ccccc2)C[C@H](C)C(=O)OC)cs1)C(C)C (stereo not given in full) | 11.5%
2 | COC12CC3(C)C(C4=CC(=O)OC4)CCC3(O)C3CCC4=CC(=O)CCC4(CO1)C32 (stereo not given) | 101%
3 | COC(=O)CCc1c[nH]c2ccc(N(CCCl)CCCl)cc12 | 8.73% (active)
4 | C[C@]12CCc3sc(Nc4ccc(OC(F)(F)F)cc4)nc3C1=CC[C@@H]1[C@@H]2CC[C@]2(C)C(=O)CC[C@@H]12 | 69.1%
5 | ClCc1ccc2ccccc2n1 | 84.1%
6 | O=[N+]([O-])c1c(Cl)cc(Cl)c([N+](=O)[O-])c1Cl | 15%
7 | CCC(C)(C)O | 104%
8 | COc1cc(/C=C/[N+](=O)[O-])c([N+](=O)[O-])cc1OC | -71.2% (active)
9 | Cc1ccccc1-n1c(/C=C\c2ccccn2)nc2ccccc2c1=O | 3.39% (active)
10 | C[C@]12CC[C@H]3[C@@H](CC=C4c5nc(-c6ccc(Br)cc6)sc5CC[C@@]43C)[C@@H]1CC[C@@H]2O | 110%
11 | COC(=O)N[C@H]1CCc2c(Br)c(OC)c(OC)c(OC)c2-c2ccc(SC)c(=O)cc21 | -23.7% (active)
12 | CCOC(=O)P(=O)(OCC)OCC | 110%
13 | O=C(O)C1[O][Sb][O]C1C(=O)O (stereo not given) | 95.7%
14 | O=Cc1cn(Cc2ccc(Cl)cc2)c2ccccc12 | -45% (active)
15 | C[C@H]1[C@H](OC(=O)CCC(=O)Nc2cnccn2)O[C@@H]2OC3(C)CC[C@H]4[C@H](C)CC[C@@H]1[C@@]24OO3 | 50.7%
16 | CCOCC1(CCc2ccccc2)C(=O)NC(=S)NC1=O | 119%
17 | N[C@@H](CCC(=O)CCl)C(=O)O | 102% [20 µM]
18 | COC1=CC(=O)OC(CCc2ccc3c(c2)OCO3)C1 (stereo not given) | 95.9%
19 | NC(Cc1ccc(O)cc1)C(=O)N/N=C/c1ccc(N(CCCl)CCCl)cc1 (stereo not given) | 19.7%
20 | COc1ccc(/C=C\c2cc(OC)c(OC)c(OC)c2)cc1N/C=C\C(=O)c1c[nH]c2ccccc12 | 11.3%

Row | Compound | growth
21 | CCCCOCCOP(=O)(OCCOCCCC)OCCOCCCC | 91.5%
22 | CC(=O)[O][Hg][c]1c(C)c(C)cc(C)c1C | -79.4% (active)
23 | CCOC(=O)[C@@H](C)C[C@H](Cc1ccccc1)NC(=O)c1csc([C@@H](C[C@H](C(C)C)N(C)C(=O)[C@@H](NC(=O)[C@H]2C[C@H](O)CCN2C)C(C)C)OC(C)=O)n1 | 21.8%
24 | CC1=C(C)C(=O)O[C@@H]([C@](C)(O)[C@]2(O)CC[C@@]3(O)[C@@H]4C[C@H]5O[C@]56CC=CC(=O)[C@]6(C)[C@H]4CC[C@]23C)C1 | -26.3% (active)
25 | CC1(C)N=C(N)N=C(N)N1c1ccc(CCC(=O)Nc2ccc(S(=O)(=O)F)cc2)c(Cl)c1 | 64.2%
26 | CC1(C)N=C(N)N=C(N)N1c1ccc(CNC(=O)Nc2ccc(S(=O)(=O)F)c(Cl)c2)c(Cl)c1 | 30.2%
27 | O=c1[nH]c(=O)n(Cl)c(=O)n1Cl | 106% and 117%
28 | NCCc1cc(O)c(O)cc1O | 96.2%
29 | O=P(N1CC1)(N1CC1)N1CCc2ccccc21 | 95.2%
30 | CC(=O)O[C@H](C[C@H](C(C)C)N(C)C(=O)[C@@H](NC(=O)[C@H]1CCCCN1C)C(C)C)c1nc(C(=O)NC2CCC(C(=O)O)CC2)cs1 (stereo not given in full) | 29.6%
31 | CC(C)=CC1C(C(=O)OCc2cccc(Oc3ccccc3)c2)C1(C)C (stereo not given) | 100%
32 | COc1cc2c(c(OC)c1OC)-c1ccc(O)c(=O)cc1[C@@H](NC(C)=O)CC2 | 62.8%
33 | C=CC[PH+](c1ccccc1)c1ccccc1.C=CC[PH+](c1ccccc1)c1ccccc1.[Pt+2].[S-]c1ncccn1.[S-]c1ncccn1 | -5.58% (active)
34 | O=[N+]([O-])c1ccc(CI)cc1 | 75.6%
35 | C/C=C(/C)C(=O)O[C@H]1CC[C@@]2(C)[C@@H]3CC[C@H]4[C@]5(O)C[C@H](O)[C@@]6(O)[C@@H](CN7C[C@@H](C)CC[C@H]7[C@@]6(C)O)[C@]5(O)C[C@@]42O[C@@]13O | 106%
36 | CCC1(NC(=O)c2cc(F)c(F)c(F)c2F)C(=O)NC(=O)N(C(C)C)C1=O (stereo not given) | 95.2%
37 | CCOC(=O)c1c(C)n(Cc2ccccc2)c2cc(CN(C)C)c(O)cc12 | 73.9%
38 | COc1ccc(/C=C\[N+](=O)[O-])cc1OC | 53.6% and 11.6%
39 | CCOP(=O)(OCC)C(=O)N(CC)CC | 90.3%
40 | COC(=O)C12CC(NC(=O)c3csc([C@@H](C[C@H](C(C)C)N(C)C(=O)[C@@H](NC(=O)[C@H]4CCCCN4C)C(C)C)OC(C)=O)n3)(C1)C2 | 42.5%
